Drawing on PubChem BioAssay AID485299 (Sanford-Burnham Center for Chemical Genomics, 2010), this text covers activation for 51 compounds.

Screen size: about 1,000 compounds; about 630 (63%) were called active.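 Rule for the calls: active = reporter signal at least 30% of the positive control's activation in two or more of four replicate wells; inactive = the rest.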 The set was probably picked from earlier hits. These entries were drawn from the full list.

The nature of the assay: activation of adaptive unfolded protein response – cell-based, CHO-XBP1 luciferase reporter, luminescence, single concentration, confirmation (AID 485299).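 Note: plate controls were DMSO negative control for no effect and tunicamycin 10 µg/mL positive control for full effect.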 Particulars: CHO-XBP1 IRE1-XBP1 luciferase reporter, at 20 µM, active compounds read high. Background: In a reporter assay the amount or activity of a reporter protein is the signal.
Take `OCCNc1nc(Nc2ccc(Cl)c(Cl)c2)nc2ccccc12`: the activation is 47.6% (active). With `CCC1(CC)Cc2ccccc2-c2nc(CCl)[nH]c(=O)c21` the figure was 14.5% (inactive); with `CCN1C(=O)N[C@@H](c2ccccc2)[C@H](C(C)=O)[C@H]1C`, -1.6% (inactive); with `CCOC(=O)C1=C(O)/C(=C/c2ccc(OCC(=O)Nc3ccc(C)cc3)cc2)N=C1C`, -1.95% (inactive). With `N#Cc1ccccc1NC(=O)COc1c(Br)cc(Br)c2cccnc12` the figure was 88.3% (active); with `COc1cc(NC(=O)c2cncc(-c3ccc(C#N)cc3)c2)cc(C(=O)Nc2cccc(C(F)(F)F)c2)c1`, 129% (active); with `Cc1ccc(-c2nnc(-c3ccc(NC(=O)c4cccs4)cc3)o2)cc1`, 213% (active).

As for `Cc1ccc(S(=O)(=O)N(CC(=O)N/N=C/c2ccc(F)cc2)c2cccc3cccnc23)cc1`, the activation is 55.3% (active). With `O=C(CCCCCn1c(=S)[nH]c2cc3c(cc2c1=O)OCO3)N1CCN(c2ccc(F)cc2)CC1` the figure was 10.3% (inactive); with `CCOc1ccc(S(=O)(=O)Nc2cccc(C(=O)NCC3(N4CCCCC4)CCCCC3)c2)cc1`, 92.9% (active). With `CCCc1ccc(OCc2ccc(C(=O)N/N=C/c3cccc([N+](=O)[O-])c3)o2)c(OC)c1` the figure was 2.93% (inactive); with `CCOC(=O)/C=c1\s/c(=C\c2ccc(C#N)cc2)c(=O)n1CC(=O)Nc1cccc(C)c1C`, 11.4% (inactive); with `CC(=O)Nc1ccccc1Sc1ccc2c3c(cccc13)C(=O)N(c1ccc(C)cc1)C2=O`, 79% (active). Under `O=C(/C=C/c1ccccc1)c1ccccc1O` stands 54.9% (active); under `CCOc1ccc2nc(Cl)c(C3CC(c4ccccc4)=NN3C(=O)c3cccs3)cc2c1` (stereo unspecified), 19.5% (inactive); under `CN(C)CCCN(C(=O)c1ccc(S(=O)(=O)N2CCCCCC2)cc1)c1nc2ccc(Br)cc2s1`, 71.3% (active).

Turning to `O=C(COC(=O)/C=C/c1cn(-c2ccccc2)nc1-c1cccnc1)Nc1ccc(Cl)cc1Cl`, the activation is 74.4% (active).

Regarding `C=CCN(CC=C)S(=O)(=O)c1ccc(C(=O)Nc2nc3c(s2)CCc2ccccc2-3)cc1`, the activation is 90.9% (active).

Consider `CCOC(=O)N1CCN(C(=O)c2nn(-c3ccc(C)cc3)c(=O)c3c2c2ccccc2n3C)CC1`, for which the activation was 7.78% (inactive).

For the compound `CN(C)C(=O)CCc1ccc2c3c([nH]c2c1)[C@]1(CCc2ccccc2)[C@@H](C(=O)N2CCCCC2)C[C@H](CC(=O)NCCC2=CCCCC2)C(=O)N1CC3`, the activation was 52.1% (active). With `CCCCCC(=O)Nc1ccc(C(=O)N/N=C/c2ccc([N+](=O)[O-])cc2)cc1` the figure was 66.5% (active); with `CN(c1cccc(NC(=O)Nc2ccc(Cl)cc2)c1)S(C)(=O)=O`, 0.25% (inactive); with `CCc1nc(C)cn1S(=O)(=O)c1cc([N+](=O)[O-])ccc1Cl`, 55.6% (active). With `CCOC(=O)c1c(NC(=O)CNC2CCCc3ccccc32)sc(C(N)=O)c1C` (stereo unspecified) the figure was 34.3% (active); with `Cc1nc2cc(NC(=O)CSc3nc4c(C)cccc4cc3C#N)ccc2s1`, 42.3% (active). Under `Cc1cccc(Nc2nc3c(S(=O)(=O)c4ccccc4)nnn3c3ccccc23)c1C` stands 120% (active); under `OC(CNCC1CCCO1)Cn1c2ccc(Br)cc2c2cc(Br)ccc21` (stereo unspecified), 44% (active); under `O=C(C[C@H]1C/C=C\C[C@@H](NC(=O)OCC2c3ccccc3-c3ccccc32)C(=O)O[C@@H](c2ccccc2)CNC1=O)N[C@H](CO)Cc1ccccc1`, 69.3% (active).

`CN1C(=O)/C(=C/c2ccc(C(=O)NC3CCCC3)cc2)Oc2ccccc21`: the activation is 32.3% (active).

Consider `COc1ccc(CNC(=O)/C(C#N)=C/c2cccc(OC)c2OC)cc1`, for which the activation was 40.4% (active). On to `N#CC(=C1SC=CS1)c1nc(-c2ccccc2)cs1`, for which the activation was 2.43% (inactive). Under `Cc1ccc(Cc2cnc(NC(=O)/C(C#N)=C/c3ccc(-c4cccc([N+](=O)[O-])c4)o3)s2)cc1` stands 217% (active). In the case of `Cc1ccc(S/C(=N\S(=O)(=O)c2ccc(Cl)cc2)c2ccccc2)cc1`, the activation was 9.43% (inactive). With `CSc1nc(-c2ccccc2)nc(C(Cl)Cl)n1` the figure was 29.4% (inactive); with `N#CCC(=O)N/N=C/c1cn(Cc2ccc3ccccc3c2)c2ccccc12`, 87.5% (active).

As to `Oc1ccc(Br)cc1/C=N/Nc1ccccn1`, the activation was 63.7% (active). With `Cc1ccc(SC(=O)COc2ccc(C)c(C)c2)cc1` the figure was 19.5% (inactive); with `CCCc1nc2ccccc2c(=O)n1/N=C/c1ccc(O)c(O)c1`, 36.6% (active); with `C=CC[C@@H](CC(=O)N[C@@H](CO)Cc1ccccc1)C(=O)N[C@H](COC(=O)[C@H](CC=C)CC(=O)OC(C)(C)C)Cc1ccccc1`, 4.58% (inactive).

For `COc1ccc(Nc2cc(C)nc(-n3nc(C)cc3C)n2)cc1`, the activation is 28.5% (inactive). With `CCCc1nc2c(c(=O)c3ccccc3n2C)c(=O)n1C1CCCCCC1` the figure was 61.8% (active); with `CCCCCCCCCCOC(=O)Cn1c(COc2ccc(C)cc2)[n+](C)c2ccccc21`, 49.2% (active).

With `COc1ccccc1N=Cc1c(O)c2ccccc2oc1=O`, the activation is 113% (active). With `N#Cc1c(N)nc2c3c(sc(=N)c2c1N)NC(=O)CC3c1ccccc1Cl` (stereo unspecified) the figure was 0.75% (inactive); with `C=CCNc1nc(N)c([N+](=O)[O-])c(NC2CCCCC2)n1`, 12.5% (inactive). Under `Cc1cc(NC(=O)CSc2nc3cc(Cl)ccc3c(=O)n2Cc2ccco2)no1` stands 55.5% (active); under `O=C(Nc1ccc2nc3n(c(=O)c2c1)CCCCC3)c1ccccc1Cl`, 44.4% (active). Under `CCc1nn(-c2cc(Oc3cccc4ccccc34)nc(-c3ccccc3)n2)c(N)c1C#N` stands 138% (active); under `Oc1cccc2ccc(/C=C/c3ccc(Br)s3)nc12`, 50.4% (active). `CC(C)=CCCC1(C)C=Cc2c(ccc3c2[nH]c2cc(O)c(C)cc23)O1` (stereo unspecified): the activation was 35.4% (active).

On to `COC(=O)Cc1csc(/N=C/c2c(O)n(-c3cccc(C(F)(F)F)c3)c(=O)c3ccccc23)n1`, for which the activation is 42.5% (active).
